From publication PMC4336329 (PLoS ONE, 2015)
The whole screen tested about 310,000 compounds, of which about 14,000 (4.5%) showed an effect of 50% or more. The effect is printed as a negative number. Many of the other results were omitted from the sample, so strong results are more common in it than they were.

Each compound was assayed against human ether-à-go-go-related gene (hERG) potassium channel (human, UniProt Q12809) (assay: primary screen, population patch clamp on CHO cells stably expressing hERG; higher = less effect of the substance).
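Also: peak tail current of the secondary pulse compared with the same well before compound.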

Chain of human ether-à-go-go-related gene (hERG) potassium channel (Q12809 whole entry, looked up): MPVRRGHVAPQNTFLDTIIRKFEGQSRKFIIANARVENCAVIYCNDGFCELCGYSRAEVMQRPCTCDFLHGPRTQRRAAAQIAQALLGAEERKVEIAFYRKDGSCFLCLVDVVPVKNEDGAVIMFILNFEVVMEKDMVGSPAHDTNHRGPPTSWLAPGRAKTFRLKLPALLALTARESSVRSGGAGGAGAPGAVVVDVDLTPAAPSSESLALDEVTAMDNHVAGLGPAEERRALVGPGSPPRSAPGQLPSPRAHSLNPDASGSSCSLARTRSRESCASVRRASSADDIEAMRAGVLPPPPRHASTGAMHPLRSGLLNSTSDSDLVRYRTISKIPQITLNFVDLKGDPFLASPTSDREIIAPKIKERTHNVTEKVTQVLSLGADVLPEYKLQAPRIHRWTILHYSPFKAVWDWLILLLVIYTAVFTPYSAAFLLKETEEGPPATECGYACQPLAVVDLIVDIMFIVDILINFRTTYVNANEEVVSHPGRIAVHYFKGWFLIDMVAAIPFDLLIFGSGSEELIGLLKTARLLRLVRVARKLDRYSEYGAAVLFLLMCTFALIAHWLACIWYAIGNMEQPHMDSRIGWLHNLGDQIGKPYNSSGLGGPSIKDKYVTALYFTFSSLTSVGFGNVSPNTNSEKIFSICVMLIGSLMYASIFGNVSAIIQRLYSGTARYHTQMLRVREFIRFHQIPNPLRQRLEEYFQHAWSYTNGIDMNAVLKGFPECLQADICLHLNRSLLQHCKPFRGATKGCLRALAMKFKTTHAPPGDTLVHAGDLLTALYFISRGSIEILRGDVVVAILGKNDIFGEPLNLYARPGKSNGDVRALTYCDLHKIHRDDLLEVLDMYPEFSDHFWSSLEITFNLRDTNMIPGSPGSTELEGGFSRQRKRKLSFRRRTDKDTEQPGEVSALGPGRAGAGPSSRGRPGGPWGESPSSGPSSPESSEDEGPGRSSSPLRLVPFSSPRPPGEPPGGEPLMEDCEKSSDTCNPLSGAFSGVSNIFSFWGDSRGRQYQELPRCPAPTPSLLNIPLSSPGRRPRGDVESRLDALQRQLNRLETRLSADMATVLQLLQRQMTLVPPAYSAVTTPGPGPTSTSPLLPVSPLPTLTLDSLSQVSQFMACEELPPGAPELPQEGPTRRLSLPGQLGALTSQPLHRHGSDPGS

| Compound | hERG current change (%, negative = inhibition) at 10uM [%] |
| --- | --- |
| Cc1ccc(/C=N\NC(=O)/C(=C\Nc2nccc(C)n2)NC(=O)c2ccccc2)cc1 | -9.72 |
| CCN(CC)S(=O)(=O)c1ccc2c(c1)nc(CCC(=O)OCC(=O)Nc1cc(OC)cc(OC)c1)n2C | -48.5 |
| Cc1ccc(NC(=O)COC(=O)C2CC(=O)N(Cc3ccccc3)C2)cc1S(=O)(=O)N(C)C (centres unmarked) | 7.45 |
| CC(=O)Nc1ccc(N2CCCC2)cc1 | 6.33 |
| CCc1ccccc1Nc1nc(-c2cccnc2)cs1 | -3.32 |
| COc1ccc(C(=O)NC2CC3CCCC(C2)N3Cc2ccccc2)cc1 (centres unmarked) | -53.5 |
| Cc1ccc(N2OC3C(=O)NC(=O)C3C2c2ccco2)cc1 (centres unmarked) | 7.89 |
| O=C(c1ccccc1)c1c[nH]c2ccccc12 | 14.6 |
| COc1ccc(-c2coc3cc(OC)cc(O)c3c2=O)cc1 | 24.5 |
| O=C(Cc1cccs1)N1CCN(c2nc(-c3ccc(Cl)cc3)cs2)CC1 | -8.73 |
| O=[N+]([O-])c1cc(/C=N/n2cnnc2)ccc1N1CCCC1 | -38.7 |
| O=C(COc1ccc(S(=O)(=O)N2CCCC2)cc1Cl)NCc1cccnc1 | -55 |
| CCOc1ccc(NC(=O)COC(=O)c2cc([N+](=O)[O-])ccc2N2CCOCC2)cc1 | -43.8 |
| O=C(CSc1nc2c(cnn2-c2cccc(Cl)c2)c(=O)[nH]1)NCCC1=CCCCC1 | -16.7 |
| COCCN(CC(=O)NCc1ccccc1)C(=O)CCC(=O)Nc1ccccn1 | 4.54 |
| O=C(/C=C\c1cccs1)N1CCN(Cc2ccc3c(c2)OCO3)CC1 | -57.8 |
| COc1ccc2c(c1)OC[C@H]1[C@H]2N2C(=O)CN(Cc3ccco3)C(=O)[C@@]2(C)[C@H]1c1ccccc1 | 10.7 |
| CCCNC(=S)NC1CC2CCCC(C1)N2Cc1ccc(F)cc1 (centres unmarked) | -60.6 |
| Oc1ccc(N=Nc2n[nH]c(-c3ccccc3)n2)cc1 | 9.94 |

| Compound | hERG current change (%, negative = inhibition) at 10uM [%] |
| --- | --- |
| COc1ccc(/C=N/Nc2cc(C)nc3c(C)cccc23)cc1 | -57.5 |
| O=C(Nc1ccccc1C(=O)N1CCCC1)c1cccc(S(=O)(=O)N2CCCCC2)c1 | -12.1 |
| NS(=O)(=O)c1ccc(NC(=O)COC(=O)c2ccc3c(c2)OCCO3)cc1 | 24 |
| C=CCc1ccccc1OCC(O)CN1CCN(CCN2C(=O)c3cccc4cccc(c34)C2=O)CC1.Cl (centres unmarked) | -57.8 |
| CC1CCN(c2ccc3nnc(CCC(=O)Nc4ccc(F)cc4)n3n2)CC1 | -39.6 |
| COc1ccc(/C=N/NC(=O)c2nn(C)cc2Br)cc1CSCc1ccco1 | -50.6 |
| CCOC(=S)N/C(=N\S(C)(=O)=O)c1ccccc1 | -2.92 |
| CCC(C)(C)NC(=O)Cc1ccccc1OC | 23 |
| O=C(Cn1cnc2sc(-c3ccccc3)cc2c1=O)NCc1ccco1 | -3.75 |
| Cc1cc(C)cc(NC(=O)C(=O)NCCc2c[nH]c3ccccc23)c1 | 14.9 |
| COc1ccccc1NC(=O)COC(=O)[C@@H]1CCCN1C(=O)c1cccs1 | -40.6 |
| CCOc1ccc(CNC(=O)CCC(=O)n2ncc3ccc(Cl)cc32)cc1 | -1.82 |
| COc1cccc(NC(=O)C2CC2)c1 | 2.97 |
| CCOC(=O)c1ccc(-n2ccnc2)c(NC(=O)c2ccc(C(C)(C)C)cc2)c1 | -41 |
| O=C(Nc1ccccc1)C1CCCN(C(=O)c2ccc(Cl)cc2)C1 (centres unmarked) | -9.92 |
| COc1ccc(NC(=O)CCc2nnc3ccc(N4CCN(c5cccc(OC)c5)CC4)nn23)cc1 | -22.8 |
| Cc1nc2ccccc2c2oc(C(=O)N3CCN(C4CCCCC4)CC3)cc12 | -64.7 |
| O=C(Nc1cccc(Cl)c1)C1CCN(C(=O)c2cccs2)CC1 | -16.8 |
| COc1cccc(CN(C)C(=O)c2ccc(N3CCCC3)c([N+](=O)[O-])c2)c1 | -45.3 |

| Compound | hERG current change (%, negative = inhibition) at 10uM [%] |
| --- | --- |
| Cc1cc(C(=O)NCC(=O)OCC(=O)Nc2ccc(OC(F)F)cc2)ccc1[N+](=O)[O-] | -67.8 |
| O=C(NCCCc1ccccc1)C1CCN(c2nnc(-n3cccc3)s2)CC1 | -27 |
| CCC(Oc1ccccc1)C(=O)Nc1nnc(S(=O)(=O)N2CCCCC2)s1 (centres unmarked) | 12.8 |
| COc1ccc(N2CCN(C(=O)CN3CCN(C(c4ccccc4)c4ccccc4)CC3)CC2)cc1.Cl | -46 |
| CS(=O)(=O)Cc1ccc(C(=O)NC2CCN(Cc3ccccc3)C2)cc1 (centres unmarked) | -5.28 |
| O=C(CN1C(=O)NC2(CCCc3ccccc32)C1=O)c1ccc(F)cc1 (centres unmarked) | -17 |
| COc1ccccc1CNC(=O)c1cc(C)nn1-c1ccccc1 | 1.87 |
| COc1ccc(OC)c(NC(=O)CCN2CCN(c3ccccc3OC)CC2)c1 | 2.82 |
| O=C(CN1CCN(C(=O)c2cccc(S(=O)(=O)N3CCCC3)c2)CC1)Nc1ccc(F)cc1 | -61.7 |
| O=C(c1cc(-c2ccc(Cl)s2)nc2ccccc12)N1CCOCC1 | -17 |
| Cc1ccc(S(=O)(=O)N2CCCC2C(=O)Nc2nc3ccccc3s2)cc1 (centres unmarked) | -14.8 |
| CCN(c1cccc(C)c1)S(=O)(=O)c1ccc(-c2cc(C)no2)s1 | 5.94 |
| CCC1CCCCN1C(=O)COC(=O)CN(C)S(=O)(=O)c1ccc(NC(C)=O)cc1 (centres unmarked) | 7.22 |
| O=[N+]([O-])c1ccc(-c2nc3ccc([N+](=O)[O-])cc3[nH]2)cc1 | -27.9 |
| Fc1cccc(NCCc2c[nH]c3ccccc23)n1 | 11.3 |
| COc1cc(CN2CCC(Cc3ccccc3)CC2)cc([N+](=O)[O-])c1O | 0.943 |
| Cc1nc(N2CCN(C(=O)c3ccco3)CC2)c2c3c(sc2n1)CCC3 | -54.8 |
| COc1ccccc1/C=C1\SC(=S)N(CCC(=O)N2CCCCC2CCO)C1=O (centres unmarked) | 16.7 |
